From the supplement of paper PMC12636033
± gives the standard deviation of the averaged measurements. The full ranking holds about 33,000 sequences; the median of “E-score (rank enrichment, -0.5 to 0.5)” is about -0.0068, and the highest 2% start at about 0.24. What follows is part of a selection rich in the highest values, with near analogues and random picks from the rest.

What follows are sequences tested on muMax20 (Max(13-93) K31hArg/K57hArg, M65Nle) (assay: PBM 8-mer E-score (E-score (rank enrichment, -0.5 to 0.5)); higher = stronger preferential binding).
Protocol: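 Protein binding microarray (universal PBM chip covering all 10-mers in fixed probe flanks) with chemically synthesized human Max(13-93) bHLH-LZ analogs (not full-length Max) bearing noncanonical residues (hArg, Tha, Aib, Nle at 65) and aromatic Cys staples. Read-out per 8-mer (and its reverse complement): E-score (rank-based enrichment, -0.5 to 0.5) and Z-score of median probe intensity.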

Sequence	PBM 8-mer E-score
GGAACAAA	0.171 ± 0.014
TCGCTACA	0.115 ± 0.042
CCATGGTA	0.143 ± 0.12
AATGCATG	0.237 ± 0.073
AATATGGT	0.095 ± 0.017
TGAGAACA	0.115 ± 0.095
AATTGGCC	-0.0791 ± 0.05
AGCCGATG	-0.155 ± 0.04
ATATATTC	0.201 ± 0.041
AGGTACAA	0.128 ± 0.024
GACAAATA	0.0845 ± 0.063
GCAGAGCA	-0.187 ± 0.06
ACCGGTGG	-0.147 ± 0.06
CCACATGC	0.217 ± 0.057
AATGTTGG	0.0876 ± 0.073
AAGATACT	0.117 ± 0.038
AACGAACG	0.0291 ± 0.073
ATTTGTAC	0.176 ± 0.038
ATACTAGG	0.138 ± 0.032
AAGTCCCA	0.0496 ± 0.017
ATACATAC	0.169 ± 0.017
CACATGTA	0.347 ± 0.045
GACCGAGC	-0.276 ± 0.069
AGAATGTA	0.159 ± 0.034
ATCTACTA	0.2783 ± 0.0027

Sequence	PBM 8-mer E-score
ACAACATG	0.265 ± 0.008
ACAATAAC	0.191 ± 0.0039
ATAAAGTC	0.239 ± 0.082
GCAGATCA	-0.15 ± 0.0073
ACATCACA	0.221 ± 0.009
AACAGACG	-0.142 ± 0.096
AACGGCAC	-0.107 ± 0.11
AAGTCACG	0.0988 ± 0.052
GGACGGAA	-0.0931 ± 0.17
GTTATAAA	0.239 ± 0.037
CTGTAAAG	-0.0854 ± 0.0043
CTCTGCGA	-0.167 ± 0.1
GAATAAAA	0.0698 ± 0.033
AGCCAGCC	-0.293 ± 0.06
AAGCGTCC	-0.0322 ± 0.057
CCGTGTCG	-0.1658 ± 0.00081
GTAACGTA	0.0209 ± 0.03
CCCGCCCA	0.317 ± 0.073
ACCCCGTC	-0.138 ± 0.05
CACATATC	0.149 ± 0.067
ATTATTAG	0.247 ± 0.061
TGGAGACA	-0.0387 ± 0.082
AGTCGTGC	-0.11 ± 0.024
CGGATGCC	-0.075 ± 0.079
CCATAGCA	0.0753 ± 0.09

Sequence	PBM 8-mer E-score
GTACTTCA	0.237 ± 0.13
ATCCCCGG	-0.16 ± 0.024
GACATGTC	-0.00641 ± 0.13
CCTTTTCA	0.295 ± 0.091
AGTTATAT	0.244 ± 0.012
CGAGTACC	-0.134 ± 0.016
GCGGAACC	-0.175 ± 0.0029
ATTAATTC	0.219 ± 0.0076
GTATTAAA	0.178 ± 0.049
AATAGGTG	0.119 ± 0.0048
AATATAGA	0.292 ± 0.049
AAAAGCTG	0.271 ± 0.081
GGGGGTGA	-0.107 ± 0.1
CTAGTGCA	0.0056 ± 0.097
ATATACTA	0.3084 ± 0.0014
CAACTGCC	0.0721 ± 0.014
CCATATTA	0.124 ± 0.062
AAATGGTA	0.238 ± 0.096
CCGTTAAA	-0.00804 ± 0.013
ATTTCAAA	0.252 ± 0.0095
AAAATTTG	0.12 ± 0.17
AAACTGGA	0.098 ± 0.12
ACACATAG	-0.0133 ± 0.049
CAATTCCA	-0.00806 ± 0.02
ACCTGTTG	0.112 ± 0.12

Sequence	PBM 8-mer E-score
AATGCTGA	0.088 ± 0.064
ACACATAA	0.265 ± 0.041
ACCACATA	0.0727 ± 0.0036
TACATGTA	0.157 ± 0.069
AATAATTA	0.26 ± 0.072
CCCGTCTC	-0.0114 ± 0.0032
GACATGGA	-0.0732 ± 0.1
CTAGGGAA	0.00576 ± 0.011
CCCCGCCC	0.322 ± 0.043
CCTCGCTC	-0.0787 ± 0.12
ATACGATA	0.244 ± 0.053
CCGGACCC	-0.294 ± 0.09
ATCTTGAG	0.251 ± 0.011
AAGCTGAT	0.313 ± 0.042
CATATATA	0.271 ± 0.095
GATAATGA	-0.00519 ± 0.014
CAGGGCAC	-0.0777 ± 0.0056
ACACATGA	0.148 ± 0.068
AAGGCCGC	-0.00405 ± 0.027
AATGTATA	0.279 ± 0.074
ACAATACT	0.174 ± 0.049
ACCCACCA	0.0656 ± 0.034
AATATAAA	0.324 ± 0.012
CTCTATGA	-0.000995 ± 0.044
AAAAACGG	-0.048 ± 0.14

Sequence	PBM 8-mer E-score
ATACTGAA	0.0687 ± 0.079
AAAAGTAC	0.184 ± 0.042
ACGTGTAC	0.233 ± 0.056
CGTTGGGA	-0.0152 ± 0.0038
ATATCGCG	0.0599 ± 0.043
ACAACCAC	0.033 ± 0.02
ACGTGTGC	0.297 ± 0.087
AAATCAAA	0.2624 ± 0.00016
ATGAATAC	0.248 ± 0.057
GAATAACA	0.175 ± 0.11
ACCTACTG	0.118 ± 0.053
ATGTGTTC	-0.0235 ± 0.019
CGAGATCC	-0.163 ± 0.13
GTGGACGA	-0.0727 ± 0.036
AACAGGGA	0.0422 ± 0.055
AATAAATG	0.278 ± 0.018
AACTGGGT	-0.078 ± 0.061
AACAATAC	0.319 ± 0.063
GTATTAGA	0.213 ± 0.0064
TCGAACGA	0.0488 ± 0.053
CTATCAGC	0.0217 ± 0.00023
CTTTAATA	0.16 ± 0.04
TGTGTGAA	0.183 ± 0.038
CACTACAA	0.152 ± 0.021
TCGTGGCA	0.164 ± 0.017

Sequence	PBM 8-mer E-score
CTGATGTA	-0.0502 ± 0.023
CCCTTATA	0.199 ± 0.086
ACTATAGA	0.117 ± 0.049
TGTGCACA	0.221 ± 0.046
ATATCTTA	0.0954 ± 0.0085
CTTTTCAA	0.144 ± 0.06
GATGTTTA	0.0668 ± 0.12
ACACGTCG	-0.148 ± 0.048
CTTTCGGC	-0.149 ± 0.041
GGTGAAGA	-0.0661 ± 0.032
ACGGTGCG	-0.17 ± 0.023
ATCTAGTA	-0.00587 ± 0.017
CGTGAATC	-0.00172 ± 0.048
GTAACACA	0.26 ± 0.11
ACATACAA	0.137 ± 0.076
GAATAATA	0.165 ± 0.01
ATTATTTG	0.212 ± 0.051
AATAAAAC	0.271 ± 0.01
AAACGCGA	0.0862 ± 0.15
CAGATCCG	-0.166 ± 0.073
GACGCGGC	-0.105 ± 0.025
AATAATTC	0.179 ± 0.12
ATATTAAC	0.196 ± 0.0065
CTATACCC	-0.0276 ± 0.12
AGGGTGCG	-0.107 ± 0.027

Sequence	PBM 8-mer E-score
ACATCTAG	-0.0494 ± 0.021
ATCACCTC	0.0702 ± 0.029
CTAAATTA	0.0189 ± 0.047
CACACGTG	0.426 ± 0.074
CTATAAAA	0.0172 ± 0.079
ACACATGT	0.346 ± 0.023
ATATATAA	0.288 ± 0.052
CTTTTTCA	0.0825 ± 0.076
CACGTGCC	0.419 ± 0.076
AGAAGCAA	0.1 ± 0.028
CAAGTATA	0.187 ± 0.011
ACTTGATG	0.0184 ± 0.013
ATGCCTCG	0.0473 ± 0.0097
CTTGTAAA	0.217 ± 0.015
CTATAAGA	0.0354 ± 0.00038
AATTGGGC	0.0726 ± 0.029
AGTTGCAT	0.287 ± 0.067
ACTTTCTG	-0.00396 ± 0.12
ATAACATC	0.249 ± 0.13
TATATTAA	0.179 ± 0.025
CATAACGA	0.0556 ± 0.017
GGATGATA	0.0453 ± 0.067
GAGTCACC	-0.0777 ± 0.02
CGGACAGC	-0.13 ± 0.064
ATCGCGGG	-0.145 ± 0.056

Sequence	PBM 8-mer E-score
ATCCTGTC	-0.0955 ± 0.045
AGCATGTG	0.276 ± 0.029
ACAGGCCT	-0.0825 ± 0.039
CATAGCAC	0.258 ± 0.0042
CCCGAGCA	0.00085 ± 0.0024
ATATCACA	0.117 ± 0.14
ATGCATGA	0.276 ± 0.055
CAGCAGGG	-0.114 ± 0.086
GACGGTGC	-0.0722 ± 0.033
ACATTGTG	0.144 ± 0.17
ATATTAGA	0.302 ± 0.026
AGTGTAGG	0.0989 ± 0.087
CGCCCTGA	-0.0272 ± 0.05
AACTGGCG	-0.0858 ± 0.061
ATGATAGC	0.2152 ± 0.0016
ATATTCAA	0.197 ± 0.0025
AGGTGTTC	0.157 ± 0.0061
CGCCTATA	-0.0178 ± 0.0095
GCATAGTA	0.277 ± 0.041
ATACATTG	0.125 ± 0.013
TAATCGTA	0.162 ± 0.0019
GAAAAATA	0.158 ± 0.027
AACGTGAA	0.0196 ± 0.026
CACTGACC	-0.132 ± 0.086
GAAAAACA	0.16 ± 0.037

Sequence	PBM 8-mer E-score
GATAAAAA	0.204 ± 0.016
ATAACGTA	0.24 ± 0.0069
CCAAAACA	0.231 ± 0.1
ACATTTGG	0.0453 ± 0.092
ATATTACA	0.137 ± 0.011
CAACCGAC	0.0428 ± 0.061
CATGTGGA	0.213 ± 0.054
AACCTGAA	0.0509 ± 0.081
ATTACGGA	0.0432 ± 0.041
ATCACGTG	0.445 ± 0.064
CAGTGCAG	-0.189 ± 0.011
CTATAAGC	-0.00153 ± 0.018
TATGGAAA	0.148 ± 0.034
GTTTTACA	0.0874 ± 0.0056
AGGCCGGC	-0.211 ± 0.028
TATTAATA	0.288 ± 0.051
ATAATAAA	0.217 ± 0.023
AGGTCCGC	-0.129 ± 0.034
CGCGAACC	-0.2495 ± 0.00081
CACAGGCC	-0.118 ± 0.0028
